What all share (test): NCI-60 one-dose screen, 48 h (100 = growth as untreated, 0 = no growth, -100 = all killed)
The subject of assay [1] is HCT-15 colon. Particulars: 10 µM unless noted.
Assay [2] deals with HT29 colon. The conditions noted are these: 10 µM unless noted.
The subject of assay [3] is SNB-75 CNS. Particulars: 10 µM unless noted.
Assay [4] relates to SNB-19 CNS. Particulars: 10 µM unless noted.
Assay [5] deals with U251 CNS. Particulars: 10 µM unless noted.
The test system of assay [6] is PC-3 prostate. Particulars: 10 µM unless noted.
Assay [7] deals with SK-MEL-5 melanoma. Particulars: 10 µM unless noted.
Assay [8] deals with UACC-62 melanoma. Particulars: 10 µM unless noted.
Assay [9] relates to LOX IMVI melanoma. Particulars: 10 µM unless noted.
Assay [10] deals with SK-MEL-28 melanoma. Particulars: 10 µM unless noted.
For assay [11], the system named is SK-MEL-2 melanoma. The conditions noted are these: 10 µM unless noted.
Assay [12] concerns EKVX NSCLC. The conditions noted are these: 10 µM.
Assay [13] concerns SN12C renal. Particulars: 10 µM unless noted.
Assay [14] deals with UO-31 renal. The conditions noted are these: 10 µM unless noted.
The subject of assay [15] is TK-10 renal. The conditions noted are these: 10 µM unless noted.
For assay [16], the system named is A498 renal. Particulars: 10 µM unless noted.
For assay [17], the system named is CCRF-CEM leukemia. The conditions noted are these: 10 µM.
The subject of assay [18] is MOLT-4 leukemia. Particulars: 10 µM unless noted.
The test system of assay [19] is CAKI-1 renal. The conditions noted are these: 10 µM unless noted.
The test system of assay [20] is ACHN renal. The conditions noted are these: 10 µM unless noted.

Molecules are shown by their SMILES. About 83,000 compounds went through this panel and 20% of them were active in at least one assay; those are over-represented in the sample as a whole.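 The endpoint reported here, percent growth, reads 100 for growth as untreated, 0 for no net growth and -100 for all cells dead.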 Unmarked numbers belong to inactive results. Active and inactive are the calls of the source. How the source made its calls: active means growth percent below 10; inactive means the rest.

As to `O=C(/C=C/c1c[nH]c2ccccc12)c1cc2ccccc2o1`, the growth in assay [1] was 83.3%; in [2], 98.9%; in [3], 92%; in assay [4], 96.2%; in [5], 98.2%; in assay [6], 75.6%. Moreover, the growth in assay [7] was 102%; in assay [8] it was 87.6%; in assay [9] it was 91.7%; in [10] it was 96.6%; in [11], 105%; in [12] it was 84.4%. Besides, the growth in assay [13] is 101%; in assay [14], 60.2%; in assay [15], 140%; in [16], 102%; in [17], 36.3%; in assay [18] it was 75.3%.

Turning to `Cc1c(CN(C)C)cc(C(C)C)cc1C(C)C`, the growth was 113% in assay [1]; 86.4% in [2]; 96.7% in assay [3]; 102% in [4]; 100% in assay [5]; 109% in assay [6]. Moreover, the growth in [7] was 104%; in [8] it was 106%; in [9], 98.7%; in [10], 107%; in [11], 107%; in assay [12], 106%. The growth is 96.9% in assay [13], 108% in assay [14], 94.9% in [15] and 103% in assay [19].

Consider `CCOc1ccc2nc3ccc(Cl)cc3nc2c1`, for which the growth was 97.1% in assay [1]; 90.5% in [2]; 108% in assay [3]; 97.7% in assay [4]; 96.4% in assay [5]; 99.9% in [6]. The growth in [7] is 67.1%; in [8] it was 79.4%; in assay [9], 101%; in assay [10], 113%; in assay [11], 97.5%; in assay [12], 75%. Also, the growth was 74.9% in assay [14]; 95.1% in assay [15]; 94.6% in assay [20]; 124% in assay [19]; 83.3% in assay [16]; -0.816% (active) in assay [17]. The growth in assay [18] was 50.8%.

As for `FC(F)(F)c1cccc(-c2[nH]ncc2-c2nnnn2-c2ccccc2)c1`, the growth is 35.6% in [1]; 15.1% in assay [2]; 47.5% in assay [3]; 50.8% in assay [4]; 30.1% in assay [5]; 44% in assay [6]. Besides, the growth was 20.8% in assay [7]; 36.9% in assay [8]; 44.8% in [9]; 60.8% in assay [10]; 78.3% in assay [11]; 52.6% in assay [12]. Besides, the growth in assay [14] is 72.4%; in [15], 65.5%; in assay [20] it was 68.6%; in assay [19] it was 69.4%; in [16] it was 43.4%; in assay [17] it was 53.5%. Moreover, in assay [18], the growth is 27.1%.

With `COc1cc(NC(C)CCCN)c2nc(C)ccc2c1OC` (stereo not drawn), the growth in assay [1] was 106%; in [2] it was 93.2%; in [3], 98.7%; in [4], 107%; in assay [5], 94.7%; in assay [6], 85.9%. In addition, the growth in [7] was 101%; in assay [8], 108%; in assay [9], 106%; in assay [10], 101%; in assay [11], 99.6%; in [12] it was 97.1%. Moreover, the growth in assay [14] was 95.7%; in assay [15], 110%; in [20], 105%; in assay [19] it was 106%; in assay [16] it was 92.7%; in assay [17], 24.8%. Besides, the growth in assay [18] is 6.98% (active).

In the case of `Cc1nc2ccccc2c(=O)n1-c1cccc(OCc2cn(-c3cccc(O)c3)nn2)c1`, the growth in assay [1] was 107%; in assay [2], 96.8%; in assay [3], 88.4%; in assay [4], 91.2%; in assay [5] it was 98.2%; in assay [6], 87.6%. The growth is 87% in [7]; 81.1% in assay [8]; 94.6% in [9]; 103% in [10]; 90.6% in assay [11]; 103% in [12]. Besides, the growth in assay [13] was 97.4%; in [14], 68.2%; in assay [15], 100%; in assay [20], 93.8%; in assay [17] it was 88.3%; in assay [18] it was 80.8%.

Regarding `O=C(CBr)OCc1ccc([N+](=O)[O-])o1`, the growth is 93.9% in assay [1]; 104% in assay [2]; 91.4% in assay [3]; 104% in assay [4]; 92.1% in [5]; 76.2% in [6]. The growth is 113% in [7]; 90.4% in [8]; 83% in [9]; 99.2% in assay [10]; 97.9% in assay [11]; 124% in assay [12]. In addition, the growth in assay [13] is 98.8%; in assay [15] it was 101%; in assay [20], 89.6%; in assay [19] it was 53.8%; in assay [17], 74.1%; in assay [18], 95.6%.

With `CC([C@H]1CC=C2C3CCC4=C[C@@H](N(C)C)CC[C@]4(C)C3CC[C@@]21C)N(C)C` (stereo partly drawn), the growth in assay [1] is -20.7% (active); in [2], -18.3% (active); in assay [3], 32.4%; in assay [4], 79.7%; in assay [5], 31.5%; in [6], 42.3%. The growth was 23.6% in assay [7]; -58.3% (active) in assay [8]; -46.5% (active) in assay [9]; -33.6% (active) in assay [10]; 90.8% in [11]; -38.8% (active) in assay [12]. Further, the growth is 21.5% in assay [13]; 95.5% in assay [15]; 48.1% in assay [20]; -48.8% (active) in assay [19]; 43.4% in assay [17]; 73.5% in [18].

In the case of `Oc1ccc2ccccc2c1/C=N\Nc1ccccn1`, the growth in [1] was 28.7%; in assay [2], 111%; in assay [3] it was -7.53% (active); in assay [4] it was 27.8%; in [5] it was 21.3%; in assay [6], 45.1%. Also, the growth is 13.3% in assay [7]; 0.907% (active) in [8]; -4.69% (active) in [9]; 38.9% in [10]; 19.3% in [11]; -6.82% (active) in assay [12]. Besides, the growth is 22.4% in [13]; -24.7% (active) in assay [14]; 58.3% in assay [15]; -26.4% (active) in assay [19]; 8.91% (active) in [17]; 5.28% (active) in [18].

For the origin of these results see PubChem BioAssay (NCI).
